# HIV TAR-Tat = HIV-1 TAR-Tat binding disruption | HIV-1 TAR RNA, Tat peptide displacement FRET; stronger effect = higher value | z-score (no concentration beside the values) | actives 0.6% (n = 100,000); active = z-score of 3 or more in at least 2 runs
# CDC25B-CDK2 inh = human CDC25B-CDK2/CyclinA binding inhibition; AID 1259370; P30305+P24941; actives 0.72% (n = 94,000); HTRF CDC25B-CDK2/CyclinA binding, anti-His/anti-Flag; stronger effect = higher value; z-score (test concentration not listed); in the data active = z-score above about 3.2
# Hits are given with their value; n = inactive; x = no result given. Hits are enriched below; roughly 0.86% of the tested compounds scored in any of these assays.
SMILES,HIV TAR-Tat,CDC25B-CDK2 inh
CC[C@@H](C)C(=O)O[C@H]1[C@H](O)[C@H]2[C@@H](CN3C[C@@H](C)CC[C@H]3[C@@]2(C)O)[C@@H]2C[C@]34OC5(O)[C@@H](OC(=O)C(C)(O)C(C)O)CC[C@@]3(C)[C@@H]5[C@@H](OC(C)=O)[C@@H](OC(C)=O)[C@H]4[C@@]21O (some centres undefined),10,x
CNCCc1c[nH]c2ccc(O)cc12,x,9.8
COc1cc2c(cc1O)CC1c3c(cc(O)c(OC)c3-2)CCN1C (centres undefined),7.69,x
CC[C@@H](CO)NC(=O)[C@@H]1C=C2c3cccc4c3c(cn4C)C[C@H]2N(C)C1,x,n
CCCCOc1ccc(C2SCC(=O)Nc3c2c(C)nn3-c2nc(C)cc(C)n2)cc1 (centres undefined),n,n
Cc1ccc(-n2nc(C)c3c2NC(=O)CSC3c2ccc3c(c2)OCO3)cc1Cl (centres undefined),n,n
Cc1nn(-c2ccc(F)cc2)c2c1C(c1ccc3c(c1)OCO3)SCC(=O)N2 (centres undefined),n,n
c1ccc2c(c1)[nH]c1cnccc12,n,x
CCc1ccc(C2SCC(=O)Nc3c2c(C)nn3-c2ccc(F)cc2)cc1 (centres undefined),n,n
Cc1[nH]nc2c1C(c1ccc(OC(C)C)cc1)SCC(=O)N2 (centres undefined),n,n
O=C1C2CCN(CC2)C1Cc1ccco1 (centres undefined),x,11.9
Fc1ccc(CN2CCN(Cc3ccccc3F)CC2)cc1,x,n
Cc1cccc(CNCCc2c[nH]c3ccccc23)c1,n,16
COc1cc2c(cc1O)C[C@H]1c3c(cc(O)c(OC)c3-2)CCN1C,13,x
CCc1ccc(CNCCc2c[nH]c3ccccc23)cc1,n,n
O=C1C2CCN(CC2)C1Cc1ccc(OCCOc2ccccc2)cc1 (centres undefined),n,n
CN(C)/C=C(\C=[N+](C)C)c1ccccc1,x,n
C[C@H](N)[C@H](O)c1ccc(O)c(O)c1,8.2,x
COc1cc2c3c(c1OC)-c1ccccc1CC3N(C)CC2 (centres undefined),n,x
c1ccc(CNCCc2c[nH]c3ccccc23)cc1,n,n
Cc1ccc(-n2nc(C)c3c2NC(=O)CSC3c2cccc(C)c2)cc1 (centres undefined),n,n
Cc1ccccc1C1NCc2ccccc2-n2cccc21 (centres undefined),n,n
CN1CCc2cc(O)cc3c2[C@H]1Cc1ccc(O)c(O)c1-3,x,n
COc1ccc(C2C(C#N)=C(N)Oc3c2c(=O)oc2ccccc32)cc1CSc1ccccn1 (centres undefined),x,n
CC(N)[C@H](O)c1ccc(O)c(O)c1 (some centres undefined),x,n
SMILES,HIV TAR-Tat,CDC25B-CDK2 inh
COc1cccc(CN2CCN(Cc3cc(Br)ccc3O)CC2)c1,n,16.1
COc1ccc(Cc2nccc3cc(OC)c(OC)cc23)cc1OC,n,13.3
Cn1nc(-c2ccccc2)nc2c(=O)n(C)c(=O)nc1-2,n,5.75
CN1CCN(c2cnnc3c(Cl)cccc23)CC1,n,x
N#CC1=C(N)Oc2c(c(=O)oc3ccccc23)C1c1cccc(Br)c1 (centres undefined),x,n
COC(=O)c1ccc(C(c2c(O)c3ccccc3oc2=O)c2c(O)c3ccccc3oc2=O)cc1,x,n
Cc1nn(C)c(N)c1C1=CCN(C)CC1,n,n
Nc1c(C(=O)NCc2ccccc2)c2nc3ccccc3nc2n1Cc1ccco1,n,12

# Screening results: PubChem, Center for Chemical Genomics, University of Michigan
